{
  "source": "PubChem BioAssay AID2284426",
  "about": "(EPA ToxCast)",
  "note": "The source made the active and inactive calls. How the source made its calls: active means hit-call score of the fitted dose curve at least 0.9, where 1 is the maximum; inactive means score below 0.9.",
  "data": [
    {"assay": "CCTE_Deisenroth_DEVTOX-GLR_Ecto_CellCount: Viability Assessment in CCTE's DevTox GLR-Ecto Assay, Deisenroth Lab", "method": "CCTE_Deisenroth_DEVTOX-GLR_Ecto assay is a cell-based, multiplex-readout assay that uses RUES2-GLR, a human pluripotent cell line, with measurements taken at 48 hours after chemical dosing in a 384-well microplateCCTE_Deisenroth_DEVTOX-GLR_Ecto_CellCount is 1 of 4 assay components calculated from the CCTE_Deisenroth_DEVTOX-GLR_Ecto assay and it measures cell count. Using fluorescent nuclei staining, gain-of-signal activity can be used to understand changes in cell viability with fluorescent microscopy. It is designed to make measurements of nuclei counts as a surrogate for cell number, as detected with optical fluorescence microscopy by Perkin Elmer Harmony nuclei detection algorithm. To generalize the intended target to other relatable targets, this assay component is annotated to the cell cycle intended target family, where the subfamily is cytotoxicity.Data from the assay component CCTE_Deisenroth_DEVTOX-GLR_Ecto_CellCount was analyzed as 1 assay endpoint. The endpoint the percent change in the cell count relative to the 0.2% DMSO control in the CCTE_Deisenroth_DEVTOX-GLR_Ecto assay. Furthermore, this assay endpoint can be referred to as a […] readout, because this assay has produced multiple assay endpoints where this one serves as a measure of cytotoxicity.\nAll assay protocols are aligned to the DevTox GLR-Endo assay workflow. Cells are seeded into 384-well microplates for 24 hours prior to initiating differentiation in defined media for a total duration of 48 hours. A total of two chemical exposures are administered in 24-hour intervals during the 48-hour differentiation period. At the assay termination point, cells are fixed and stained with a fluorescent dye demarcating the nucleus. High-content imaging is used to acquire brightfield and fluorescent channel images across 5 fields per well. Cell identification and mean biomarker fluorescence intensities are calculated with image analysis software to determine the total cell counts for viability assessment and the biomarker expression frequency for each lineage-dependent assay. A typical experimental design tests a 10-point concentration series (1 nM - 200 uM) for 28 compounds in single technical replicate. Assay plate controls include non-differentiated pluripotent cells (baseline control), lineage-specific differentiated cells (differentiation control), and DMSO solvent exposed differentiated cells (solvent control). Experiments typically comprise a minimum of four experimental replicates (n=4).", "values": [
      {"molecule": "CC1=C(/C=C/C(C)=C/C=C/C(C)=C\\C(=O)O)C(C)(C)CCC1", "AC50": "460 nM (active)"},
      {"molecule": "CC/C(=C(/CC)c1ccc(O)cc1)c1ccc(O)cc1", "outcome": "inactive"},
      {"molecule": "CN(Cc1cnc2nc(N)nc(N)c2n1)c1ccc(C(=O)N[C@@H](CCC(=O)O)C(=O)O)cc1", "outcome": "inactive"},
      {"molecule": "CCN(CC)CCNC(=O)c1c(C)[nH]c(/C=C2\\C(=O)Nc3ccc(F)cc32)c1C", "AC50": "1250 nM (active)"},
      {"molecule": "CC1(C)S[C@@H]2[C@H](NC(=O)Cc3ccccc3)C(=O)N2[C@H]1C(=O)O", "outcome": "inactive"},
      {"molecule": "O=C1NS(=O)(=O)c2ccccc21", "outcome": "inactive"},
      {"molecule": "O=c1[nH]cc(F)c(=O)[nH]1", "AC50": "3870 nM (active)"},
      {"molecule": "O=C1NC(=O)C(c2ccccc2)(c2ccccc2)N1", "outcome": "inactive"},
      {"molecule": "CC1=C(/C=C/C(C)=C/C=C/C(C)=C/C(=O)O)C(C)(C)CCC1", "AC50": "24.2 nM (active)"},
      {"molecule": "CC(C)(c1ccc(O)cc1)c1ccc(O)cc1", "outcome": "inactive"},
      {"molecule": "CCCC(CCC)C(=O)O", "outcome": "inactive"},
      {"molecule": "Nc1cccc2c1C(=O)N(C1CCC(=O)NC1=O)C2=O", "note": "(stereo unspecified)", "outcome": "inactive"},
      {"molecule": "CC(=O)Nc1ccc(O)cc1", "outcome": "inactive"},
      {"molecule": "O=C1CCC(N2C(=O)c3ccccc3C2=O)C(=O)N1", "note": "(stereo unspecified)", "outcome": "inactive"},
      {"molecule": "CS(=O)(=O)OCCCCOS(C)(=O)=O", "AC50": "20400 nM (active)"},
      {"molecule": "Nc1nc2ncc(CNc3ccc(C(=O)N[C@@H](CCC(=O)O)C(=O)O)cc3)nc2c(=O)[nH]1", "outcome": "inactive"}
    ]}
  ]
}
